The test concerns the target T1, CRBN, Q96SW2.
T1 chain: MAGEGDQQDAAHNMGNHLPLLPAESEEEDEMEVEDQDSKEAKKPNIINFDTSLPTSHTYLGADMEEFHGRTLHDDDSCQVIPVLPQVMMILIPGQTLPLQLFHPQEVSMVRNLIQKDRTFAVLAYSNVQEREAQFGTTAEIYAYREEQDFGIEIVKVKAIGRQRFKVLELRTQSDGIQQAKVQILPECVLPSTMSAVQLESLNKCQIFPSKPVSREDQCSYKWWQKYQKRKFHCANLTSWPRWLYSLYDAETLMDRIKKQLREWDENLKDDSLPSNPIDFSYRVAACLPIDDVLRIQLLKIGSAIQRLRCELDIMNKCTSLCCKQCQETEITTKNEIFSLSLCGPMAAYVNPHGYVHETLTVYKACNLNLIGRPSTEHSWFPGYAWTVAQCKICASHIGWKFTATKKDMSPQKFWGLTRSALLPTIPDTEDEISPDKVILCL
Kind of test: log2 fold change of degron read counts, EGFP-low vs EGFP+ sorted cells (limma voom), compound-induced degradation; higher = more compound-induced degradation of the degron-EGFP fusion; degrons are variants of IKZF1/3 zinc finger 2; compound dose not given here. The note with it: Jurkat, 18 h.

Where [1] appears, read: compound: compound 19 (5-tert-butyl-thalidomide).
Setting [2] is: compound: compound 22 (5-morpholino-thalidomide).
Where [3] appears, read: compound: compound 33 (diphenyl IMiD analogue).

In all, about 8,300 sequences were measured (“log2 fold change of degron read counts, EGFP-low vs EGFP+ sorted cells (limma voom), compound-induced degradation”: median about -1.1, highest 2% from about 3.2 on). Shown is part of a subset that was picked to be rich in the highest values.
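Also: pooled lentiviral library of zinc finger degron-EGFP fusions in mCherry-positive Jurkat cells, FACS-sorted after compound exposure, with degron abundance counted by next-generation sequencing.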

Regarding FDCNVCGALFTQKGNLLRHIKL [46F_47D_49N_50V_52G_53A_54L_55F_67L_, Q9UKT9], the “log2 fold change of degron read counts” value is, setting by setting: under setting [1], -2.45; under setting [2], -2.67; under setting [3], -0.75; (compound: thalidomide) -0.856.

Consider FRCPICGHEFTQKGNLLRHIKL [46F_47R_49P_50I_52G_53H_54E_55F_67L_, Q9UKT9], for which the “log2 fold change of degron read counts” value is, setting by setting: under setting [1], -2.68; under setting [2], -2.48; under setting [3], -1.5; (compound: thalidomide) -1.35.

FTCEQCGAHFTQKGNLLRHIKL [46F_47T_49E_50Q_52G_53A_54H_55F_67L_, Q9UKT9]: the “log2 fold change of degron read counts” value by setting is: under setting [1], -1.82; under setting [2], -1.63; under setting [3], -0.151; (compound: thalidomide) -0.624.

As to FVCNQCGHNFTQKGNLLRHIKL [46F_47V_49N_50Q_52G_53H_54N_55F_67L_, Q9UKT9], the “log2 fold change of degron read counts” value is, setting by setting: under setting [1], -3; under setting [2], -3.4; under setting [3], -2.99; (compound: thalidomide) -3.15.

As to FICEICGAKFTQKGNLLRHIKL [46F_47I_49E_50I_52G_53A_54K_55F_67L_, Q9UKT9], the “log2 fold change of degron read counts” value runs as follows: under setting [1], 0.419; under setting [2], 2.07; under setting [3], 0.709; (compound: thalidomide) 2.61.

For FRCEICGAKFTQKGNLLRHIKL [46F_47R_49E_50I_52G_53A_54K_55F_67L_, Q9UKT9], the “log2 fold change of degron read counts” value is, setting by setting: under setting [1], -0.269; under setting [2], -0.354; under setting [3], 0.56; (compound: thalidomide) 1.68.

In the case of FGCEICGAKFTQKGNLLRHIKL [46F_47G_49E_50I_52G_53A_54K_55F_67L_, Q9UKT9], the “log2 fold change of degron read counts” value runs as follows: under setting [1], 3.49; under setting [2], 1.63; under setting [3], -1.11; (compound: thalidomide) 1.73.

For FTCEICGAKFTQKGNLLRHIKL [46F_47T_49E_50I_52G_53A_54K_55F_67L_, Q9UKT9], the “log2 fold change of degron read counts” value is, setting by setting: under setting [1], 0.913; under setting [2], 1.9; under setting [3], 0.245; (compound: thalidomide) 2.71.

As to FWCEICGAKFTQKGNLLRHIKL [46F_47W_49E_50I_52G_53A_54K_55F_67L_, Q9UKT9], the “log2 fold change of degron read counts” value under setting [1] was determined as 3.96, the “log2 fold change of degron read counts” value under setting [2] was 3.75, the “log2 fold change of degron read counts” value under setting [3] is 1.53 and the “log2 fold change of degron read counts” value (compound: thalidomide) was determined as 1.31.

With FVCEICGAKFTQKGNLLRHIKL [46F_47V_49E_50I_52G_53A_54K_55F_67L_, Q9UKT9], the “log2 fold change of degron read counts” value is, setting by setting: under setting [1], 1.42; under setting [2], 1.89; under setting [3], 0.387; (compound: thalidomide) 3.07.

For the sequence FMCEICGAKFTQKGNLLRHIKL [46F_47M_49E_50I_52G_53A_54K_55F_67L_, Q9UKT9], the “log2 fold change of degron read counts” value under setting [1] was found to be 0.747, the “log2 fold change of degron read counts” value under setting [2] was -0.267, the “log2 fold change of degron read counts” value under setting [3] came to 0.58 and the “log2 fold change of degron read counts” value (compound: thalidomide) came out at 1.27.

As for FACEICGAKFTQKGNLLRHIKL [46F_47A_49E_50I_52G_53A_54K_55F_67L_, Q9UKT9], the “log2 fold change of degron read counts” value reads like this: under setting [1], 3.82; under setting [2], 1.86; under setting [3], -1.82; (compound: thalidomide) 1.35.

With FFCNQCGAAFTQKGNLLRHIKL [46F_47F_49N_50Q_52G_53A_54A_55F_67L_, Q9UKT9], the “log2 fold change of degron read counts” value was -1.05 under setting [1], -0.697 under setting [2], -0.811 under setting [3] and -1.91 (compound: thalidomide).

LMCPICGFICTQKGNLLRHIKL [46L_47M_49P_50I_52G_53F_54I_55C_67L_, Q9UKT9]: the “log2 fold change of degron read counts” value is, setting by setting: under setting [1], -0.334; under setting [2], 0.292; under setting [3], 2.06; (compound: thalidomide) 1.27.

As to LRCNQCGFGCTQKGNLLRHIKL [46L_47R_49N_50Q_52G_53F_54G_55C_67L_, Q9UKT9], the “log2 fold change of degron read counts” value was -1.13 under setting [1], -1.8 under setting [2], -1.41 under setting [3] and -1.08 (compound: thalidomide).

In the case of FFCSVCGHEFTQKGNLLRHIKL [46F_47F_49S_50V_52G_53H_54E_55F_67L_, Q9UKT9], the “log2 fold change of degron read counts” value is -2.81 under setting [1], -3.34 under setting [2], -3.2 under setting [3] and -2.56 (compound: thalidomide).

Take FCCPICGAMFTQKGNLLRHIKL [46F_47C_49P_50I_52G_53A_54M_55F_67L_, Q9UKT9]: the “log2 fold change of degron read counts” value under setting [1] was determined as 1.6, the “log2 fold change of degron read counts” value under setting [2] turned out to be 1.26, the “log2 fold change of degron read counts” value under setting [3] was found to be 2.22 and the “log2 fold change of degron read counts” value (compound: thalidomide) was found to be 1.23.

Turning to FSCNQCGHTFTQKGNLLRHIKL [46F_47S_49N_50Q_52G_53H_54T_55F_67L_, Q9UKT9], the “log2 fold change of degron read counts” value runs as follows: under setting [1], -2.44; under setting [2], -2.51; under setting [3], -2.85; (compound: thalidomide) -2.59.

These data come from the supplement of paper PMC12645437, “Orthogonal IMiD-Degron Pairs Induce Selective Protein Degradation in Cells” (ACS Chemical Biology, 2025).
